Screening data (PubChem)
PostGolgi ctrl = growth of the yeast control strain, post-Golgi counter-screen. inhibition, % at 10 µM. hit rate 5% among 98,000. efflux-deficient yeast background strain, growth absorbance A615, 16 h
PostGolgi yeast = growth inhibition of a yeast mutant, post-Golgi transport screen | hit rate 0.9% among 98,000 | post-Golgi transport phenotypic cell assay | inhibition, % at 10 µM;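 also: yeast cells grown in 1536-well plates; yeast grown about 18 h at 30C before absorbance read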
EphB4 ephrin blk = EphB4-ephrin-B2 interaction antagonism. P54760. EphB4 LBD / TNYL-RAW-Alexa532 peptide, fluorescence polarization. inhibition, % at 7 µM. hit rate 0.15% among 97,000;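 active = inhibition above the screen-wide mean inhibition plus 3 SD, cut at about 15% in these data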;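 also: 0% = DMSO wells and 100% = excess unlabeled TNYL-RAW peptide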
Target sequence (P54760 whole entry, looked up, the tested form may be a part): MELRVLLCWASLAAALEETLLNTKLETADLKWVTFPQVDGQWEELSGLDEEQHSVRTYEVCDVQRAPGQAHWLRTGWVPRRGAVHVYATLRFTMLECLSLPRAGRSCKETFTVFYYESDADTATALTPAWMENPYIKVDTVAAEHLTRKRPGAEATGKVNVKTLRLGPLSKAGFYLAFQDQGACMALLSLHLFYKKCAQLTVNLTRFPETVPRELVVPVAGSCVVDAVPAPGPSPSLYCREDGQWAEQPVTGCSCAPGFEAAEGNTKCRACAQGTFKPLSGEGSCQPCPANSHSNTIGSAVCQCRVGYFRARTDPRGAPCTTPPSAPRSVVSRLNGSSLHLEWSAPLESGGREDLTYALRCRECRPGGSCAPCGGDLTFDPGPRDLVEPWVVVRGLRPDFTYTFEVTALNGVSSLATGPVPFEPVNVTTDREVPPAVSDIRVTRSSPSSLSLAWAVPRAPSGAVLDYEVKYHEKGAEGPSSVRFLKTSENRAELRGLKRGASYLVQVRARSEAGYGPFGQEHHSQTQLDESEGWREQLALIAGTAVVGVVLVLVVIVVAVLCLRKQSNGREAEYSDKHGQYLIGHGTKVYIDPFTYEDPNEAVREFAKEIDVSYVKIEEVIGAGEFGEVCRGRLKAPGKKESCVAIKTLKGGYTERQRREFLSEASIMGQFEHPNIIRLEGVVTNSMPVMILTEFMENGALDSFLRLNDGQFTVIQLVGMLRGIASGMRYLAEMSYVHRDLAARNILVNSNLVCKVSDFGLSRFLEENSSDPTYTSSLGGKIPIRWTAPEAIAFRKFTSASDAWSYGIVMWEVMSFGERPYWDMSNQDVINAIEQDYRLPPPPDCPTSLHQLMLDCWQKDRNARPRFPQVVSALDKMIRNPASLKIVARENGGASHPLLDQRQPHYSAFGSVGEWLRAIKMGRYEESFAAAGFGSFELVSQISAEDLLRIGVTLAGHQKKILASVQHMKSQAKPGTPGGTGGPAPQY
Calb biofilm kill = kills Candida albicans biofilms; C. albicans biofilm + clotrimazole, Alamar Blue; inhibition, % at 6 µM; hit rate 0.14% among 85,000; AID 834;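 active = inhibition above 20%; inactive = inhibition below 20%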;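 also: preformed 24 hr biofilms exposed to compound for 48 hr; 0% = biofilm without compound and 100% = blank killed by clotrimazole plus chlorhexidine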
* hit, by the source's call; . = not tested or not shown; [ ] = dose if it differs, or a comment. Hits are enriched below; roughly 5.2% of the tested compounds scored in any of these assays. Rule as the data show it, unless noted: active = inhibition above about 30%; inactive = the rest.

SMILES | PostGolgi ctrl | PostGolgi yeast | EphB4 ephrin blk | Calb biofilm kill
Cc1ccc(-c2nn3c(C)nnc3s2)cc1NC(=O)C(C)C | -1 | -10 | 6 | 12
Cc1ccc(CSc2ncnc3c2cnn3Cc2ccccc2)cc1 | 3 | 1 | 5 | -1
O=C(Cn1cnc2c(cnn2-c2ccc(F)cc2)c1=O)N1CCN(c2ccccc2F)CC1 | 6 | -9 | -3 | 10
COc1ccc(-c2nc(-c3cccc(C)c3)[nH]c(=O)c2C#N)cc1 | -12 | -9 | 12 | .
Cc1csc(N(C(=O)c2cccc(S(=O)(=O)N3CCCC3)c2)c2ccccc2)n1 | 9 | -8 | -6 | 4
COc1ccccc1N1CCN(C(=O)c2sc3nc(-c4ccc(F)cc4)cn3c2C)CC1 | 45* | -9 | . | 1
Cn1c(=O)n(C/C=C/c2ccccc2)c(=O)c2c1nc1n2CCCN1c1ccc(F)cc1 | 31* | 2 | . | 2
CC(C)(C)C(=O)O/N=C1/C(=O)N(c2ccccc2)c2ccccc21 | 40* | 15 | 2 | .
O=C1CC(C(=O)Nc2ccccc2)N=C(N2CCCCC2)N1 (stereo not drawn) | 31* | 6 | 2 | 5
CCOC(=O)C1CCN(C(=S)Nc2cc(OC)c(OC)cc2C(=O)OC)CC1 | 1 | 4 | 5 | -6
OCCNc1ncnc2c1c(-c1ccccc1)c(-c1ccccc1)n2Cc1ccco1 | 33* | 27 | 6 | .
CCOc1ccc2ccccc2c1C(=O)Nc1cc(=O)n(C)c(=O)n1C | 11 | 3 | -1 | 6
Cc1[nH]c2ccccc2c1C1(O)C(=O)N(C(C)C)c2ccccc21 (stereo not drawn) | 28 | -14 | 3 | -8
Cc1ccc(C(=O)NCCSC2CCCCC2)cc1S(=O)(=O)Nc1ccccc1 | 15 | -3 | -8 | .
COc1ccc(OC)c(NC(=O)C2COc3ccccc3O2)c1 (stereo not drawn) | -4 | 1 | -3 | -1
Cc1ccc(C2CCN(C(=O)Nc3ccccc3)C2)cc1 (stereo not drawn) | 42* | 7 | 6 | -2
Cc1ccc(CN2CCN(CC3CC4C=CC3C4)CC2)cc1 (stereo not drawn) | 1 | 12 | -4 | 2
O=C1c2ccccc2C(=O)C1c1nccc2ccccc12 | 61* | 4 | . | .
O=C(Nc1ccc2c(c1)OCCO2)C1CCN(C(=O)c2ccc(Br)cc2)CC1 | 1 | 7 | -5 | 4
O=C(Nc1cccc2nsnc12)C1CC(=O)N(c2ccccc2)C1 (stereo not drawn) | 7 | -10 | 0 | -3
O=S(=O)(NCCc1ccccn1)c1ccc(F)c(F)c1 | 3 | -6 | . | 0
O=C(CCn1c(=S)[nH]c2cc3c(cc2c1=O)OCO3)NCCN1CCCC1 | . | . | . | -3
O=C(Nc1nnc(Cc2ccccc2)s1)c1ccco1 | 19 | -2 | -10 | 3
COC(=O)c1ccc(CNC(=O)COc2ccccc2Br)o1 | 13 | 0 | -7 | 4
CNc1nc(SCc2ccccc2)nc(N2CCOCC2)n1 | 15 | 5 | -6 | 8
SMILES | PostGolgi ctrl | PostGolgi yeast | EphB4 ephrin blk | Calb biofilm kill
O=c1cc2c(nn1Cc1ccc(Cl)cc1Cl)-c1ccccc1CC2 | 27 | -2 | 7 | -3
CCn1c(CSc2nnc(-c3cccnc3)n2-c2ccccc2C)nc2cc(C(=O)O)ccc21 | 0 | 17 | 30*[fluorescence artefact?] | 7
Cc1ccc(Cn2ccc(=O)c(OCc3c(Cl)cccc3Cl)c2C)cc1 | 48* | 4 | -2 | 2
Cc1ccc(C(=O)N/C(=C\c2cccs2)C(=O)NCCCn2ccnc2)cc1C | 2 | -7 | 2 | .
Cc1cc(NC(=O)c2oc3ccccc3c2C)ccc1-n1cnnn1 | 34* | -8 | -3 | 11
[O-][n+]1onc2c1CCc1nnc(-c3ccccc3)cc1-2 | 32* | 3 | 0 | 6
CCC1CCCCN1C(=O)Cn1c(C(=O)OC)cc2ccsc21 (stereo not drawn) | 16 | -8 | 3 | 3
CC(NS(=O)(=O)c1ccccc1)C(c1cccs1)N1CCN(C)CC1 (stereo not drawn) | . | . | 7 | 5
Cc1nccc2[nH]c(=O)c(C(=O)NC3CCN(Cc4ccccc4)CC3)cc12 | . | . | . | 7
COc1ccc2cc3cc(C(=O)NCCN4CCN(c5ccccc5F)CC4)oc3nc2c1 | 81* | 1 | -6 | 3
CCOC(=O)c1c(C)n(C)c2ccc(OC)c(NS(=O)(=O)c3ccc(Cl)s3)c12 | 34* | -7 | -2 | 8
Cn1c(=O)c2c(nc(N3CCCCC3)n2CCSc2nc3ccccc3s2)n(C)c1=O | 10 | 5 | . | 3
O=C(NCCCNC(=O)c1ccccn1)c1ccccn1 | 35* | -11 | . | 5
CC[C@@H](C)[C@H](NC(=O)OC(C)(C)C)c1nnc(S(=O)(=O)Cc2cc(C)ccc2C)o1 | 41* | 5 | 1 | -2
COc1ccc(/C=C2\SC(=S)N(NC(=O)c3csc4c3CCCC4)C2=O)cc1 | 5 | 37* | -2 | 2
O=C(Nc1nc(-c2ccccn2)cs1)C1COc2ccccc2O1 (stereo not drawn) | 39* | 31* | . | 13
COc1ccc(/C(N)=N/OC(=O)CSc2ccccc2)cc1OC | 19 | -4 | 7 | 1
CCOC(=O)c1c(N)sc2c(NC(C)=O)cccc12 | -2 | 0 | -3 | 5
CN(C)CCCNC(CC(=O)Nc1ccc(Cl)cc1)C(=O)O (stereo not drawn) | . | . | . | 6
Cn1nc(C(F)(F)F)c(C#N)c1N1CCN(c2ccc(F)cc2)CC1 | 73* | 3 | 4 | 6
CNC(=O)c1nc(C)n(-c2cc(Cl)ccc2Cl)n1 | 2 | 1 | -6 | .
CCOC(=O)N1CCN(c2c(F)cc3[nH]c(=S)[nH]c3c2Br)CC1 | 33* | 1 | 12 | .
O=C(CCC(=O)OCC(=O)c1ccc(Br)cc1)NC1CCCCC1 | 37* | -4 | -1 | 5
O=C(NCc1ccco1)c1ccc(S(=O)(=O)N2CCOCC2)cc1 | 9 | 4 | -8 | 8
O=C(O)C1CC=CCC1C(=O)Nc1ccc2c(c1)OCCO2 (stereo not drawn) | . | . | 0 | -4
SMILES | PostGolgi ctrl | PostGolgi yeast | EphB4 ephrin blk | Calb biofilm kill
Cc1nc(NCc2ccco2)c2c3c(sc2n1)CCC3 | 0 | -1 | 2 | -1
COc1ccc(C(=O)NCCNC(=O)c2cc(OCC(F)(F)F)ccc2OCC(F)(F)F)cc1 | 0 | -3 | 2 | 5
CCC(C)(C)n1nnnc1C(c1ccc(C)cc1)N1CCN(Cc2ccc3c(c2)OCO3)CC1 (stereo not drawn) | . | . | -2 | 4
CC(c1ccco1)N(C(=O)c1cccs1)c1ccccn1 (stereo not drawn) | 41* | 3 | -1 | 10
O=C(Nc1ccc2c(c1)OCO2)C1CCCN(S(=O)(=O)Cc2ccccc2)C1 (stereo not drawn) | 42* | -4 | 8 | 5
O=C(NCCCn1ccnc1)c1ccc2c(c1)OCCO2 | 47* | -6 | -2 | 5
COC(=O)Cn1nc(-c2ccccc2)c2ccccc21 | 31* | 7 | -2 | 11
Brc1ccc(-c2nnc3n2-c2ccccc2CC3)cc1 | 7 | -4 | . | 3
CCCCOC(=O)Nc1ccc(C)c(Cl)c1 | 17 | -7 | -2 | 3
CCCn1c(SCc2ccc(Cl)cc2)nc2c1c(=O)[nH]c(=O)n2C | 60* | 19 | -3 | -6
CCCCCNCc1cccc(Br)c1 | 0 | 5 | -9 | .
